Measured values from PubChem BioAssay AID504834 (National Center for Advancing Translational Sciences (NCATS), 2011).
Among all 320,000 compounds or so, about 22,000 (6.9%) were called active. Not shown: some 27% with an inconclusive outcome. The full list was thinned out, with actives kept by preference. Unmarked numbers belong to inactive results. Calls come from the whole dose curve; as a rule, active = well fitted inhibition curve with a large enough effect; inconclusive = small, poorly fitted or top-dose-only effect, or another doubt; inactive = no such curve, though single readings can be large or run the other way.
% is set by controls: 0 for no effect and ±100 for the full control effect; potency is the fitted concentration of half-maximal effect.

Assay: Primary qHTS for delayed death inhibitors of the malarial parasite plastid, 96 hour incubation
Conditions: P. falciparum luciferase reporter growth; series mostly up to 28.7 µM; activity change, negative = inhibition: at the top concentration
Summary of the method: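 Two-generation exposure (96 h) targets delayed-death phenotype. Reporter parasites carrying integrated firefly luciferase, in red cells at 2% hematocrit and 0.05% parasitemia final, kept at 37 C, 5% CO2; luminescence loss indicates inhibition.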
With `O=C(Nc1ccc(-c2cscn2)cc1)C1CCCN(Cc2ccc(CO)o2)C1` (stereo unspecified) the “activity change, negative = inhibition” value was 6.28%. With `CCCc1c(C(=O)Nc2ccc(F)cc2)cnn1-c1ccccc1` the “activity change, negative = inhibition” value was -24.3%. For `COc1ccc(C2/C=C\CN(S(=O)(=O)c3cccs3)CC(=O)N2Cc2ccc(F)cc2)cc1` (stereo unspecified), the Potency was 10.4 µM (active). For `O=C(O/N=C(/c1ccccc1)c1ccncc1)c1ccccc1[N+](=O)[O-]`, the “activity change, negative = inhibition” value was 8.43%. In the case of `O=C(Nc1ccc(CN2CCOCC2)cc1)c1cc(Cl)ccc1Cl`, the “activity change, negative = inhibition” value was 64.2%. For `CC(C)[C@H](NC(=O)N1CCn2c1nc1ccccc12)C(=O)NCc1ccc2c(c1)OCO2`, the “activity change, negative = inhibition” value was 1.93%. For `O=C(Cn1c(-c2cncs2)nc2ccccc21)NC1CCCC1`, the Potency was 9.28 µM (active). With `O=C(NC1CC1)c1ccc2c(c1)NC(=O)c1ccccc1S2` the Potency was 8.28 µM (active). With `COCCNC(=O)C(c1ccc(C)cc1)N(C(=O)CCC(=O)Nc1ccccn1)c1cccc(C)c1` (stereo unspecified) the “activity change, negative = inhibition” value was 7.39%. With `CN(CC(=O)NC(=O)Nc1ccccc1F)Cc1ccccc1` the “activity change, negative = inhibition” value was 109%. In the case of `CCc1ccc(OCC(=O)NCC(c2ccc(Cl)cc2)N2CCCCC2)cc1` (stereo unspecified), the “activity change, negative = inhibition” value was 19.3%. With `CNS(=O)(=O)c1cccc(C(=O)OCC(=O)N2c3ccccc3NC(=O)C2(C)C)c1` the “activity change, negative = inhibition” value was -26.3%. For `COc1cccc(N(CC(=O)NCc2ccccc2)C(=O)CCC(=O)Nc2nccs2)c1`, the “activity change, negative = inhibition” value was -3.46%. For `CC(OC(=O)CCC(=O)c1ccccc1)C(=O)Nc1ccc(F)cc1` (stereo unspecified), the “activity change, negative = inhibition” value was 4.68%. In the case of `CCOc1ccc(-n2c(SCC(N)=O)nnc2-c2ccco2)cc1`, the Potency was 3.7 µM (active). For `COc1ccccc1NC(=O)C(C)OC(=O)CC1CCCC1` (stereo unspecified), the “activity change, negative = inhibition” value was 30.8%. In the case of `C/C(N)=C(/C#N)C(=O)COC(=O)C1=NN(c2ccccc2)C(=O)CC1`, the “activity change, negative = inhibition” value was 30%. For `COc1cccc(C(=O)Nc2ccc(N3CCN(C(=O)c4ccco4)CC3)cc2)c1`, the “activity change, negative = inhibition” value was 15.5%. In the case of `CN(CC(=O)O)S(=O)(=O)c1ccc2oc3ccccc3c2c1`, the “activity change, negative = inhibition” value was 0.237%. With `O=C(O)Cc1sc(-c2ccc(C(=O)O)cc2)nc1-c1ccccc1` the “activity change, negative = inhibition” value was 3.9%. For `c1ccc(-c2nccc(-c3ccc(-n4cnc5ccccc54)cc3)n2)nc1`, the Potency was 4.15 µM (active). In the case of `CC(=O)c1cc2c(cc1NC(=O)Cn1nc(-c3ccc(F)cc3)ccc1=O)OCO2`, the “activity change, negative = inhibition” value was 23.7%. In the case of `CC(=O)Nc1ccc(S(=O)(=O)N2CCN(S(=O)(=O)c3cccs3)CC2)cc1`, the “activity change, negative = inhibition” value was -14.8%. For `O=C(Nc1nnc(Cc2ccc(Cl)cc2)s1)c1ccncc1`, the “activity change, negative = inhibition” value was 9.34%. With `CN1CN(C)c2ccc([N+](=O)[O-])c3cccc1c23` the “activity change, negative = inhibition” value was 41.2%. For `N#Cc1c(-c2ccc(F)cc2)nc(-c2ccccc2)[nH]c1=O`, the “activity change, negative = inhibition” value was 6.5%. In the case of `CC1CSc2nnc(CCc3ccccc3)n21` (stereo unspecified), the “activity change, negative = inhibition” value was -5.11%. In the case of `O=C1COc2ccc(NC(=O)N3CCN(c4ccc(F)cc4)CC3)cc2N1`, the “activity change, negative = inhibition” value was 0%. With `COc1cc(CN2CCC(C(N)=O)CC2)ccc1OCc1ccccc1` the “activity change, negative = inhibition” value was 60%. For `COc1ccc(CC(=O)Nc2ccc3c(c2)CCC3)cc1S(=O)(=O)N1CCOCC1`, the “activity change, negative = inhibition” value was 0%. For `CC(C)(C)n1nnnc1C(c1ccc(F)cc1)N1CCN(Cc2ccc3c(c2)OCO3)CC1` (stereo unspecified), the “activity change, negative = inhibition” value was 2.75%. For `Cc1ccc(C(=O)NCC(=O)OCc2nnc(-c3ccccc3)o2)cc1`, the “activity change, negative = inhibition” value was -23.8%. In the case of `O=C(CCn1c(SCC(=O)c2ccccc2)nc2ccccc2c1=O)NCc1ccc(F)cc1`, the “activity change, negative = inhibition” value was 0%. For `Nc1nnnn1/N=C/c1cccs1`, the Potency was 1.85 µM (active). With `O=C(NCCc1ccccc1)C(=O)NCC1OCCN1S(=O)(=O)c1cccs1` (stereo unspecified) the “activity change, negative = inhibition” value was 8.55%. With `Cc1ccc(C(C)C)cc1OCCN1CCCC1` the “activity change, negative = inhibition” value was -7.33%. With `Cn1c(=O)[nH]c(=O)c2c1nc(CN(Cc1ccccc1)Cc1ccccc1)n2CCN1CCOCC1` the “activity change, negative = inhibition” value was 17.7%. For `Nc1ccccc1Sc1ccc(C(F)(F)F)cc1[N+](=O)[O-]`, the “activity change, negative = inhibition” value was 3.57%. For `COCCCNC(=O)[C@H]1N2C(=O)c3ccccc3C2SC1(C)C` (stereo partly specified), the “activity change, negative = inhibition” value was 43%. In the case of `CCOC(=O)C(Cc1ccccc1)NC(=O)CCC(=O)c1ccc(OC)cc1` (stereo unspecified), the “activity change, negative = inhibition” value was 28.2%. In the case of `COc1ccc(C)cc1NC(=O)NCCCCc1ccccc1`, the “activity change, negative = inhibition” value was -10.7%. For `Cc1cc(C)c(C(=O)CSc2nc(C)cc(=O)[nH]2)c(C)c1`, the “activity change, negative = inhibition” value was 19.3%. In the case of `O=C(NC1CCCC1)C(c1ccc(Cl)cc1)N(C(=O)c1csnn1)C1CC1` (stereo unspecified), the “activity change, negative = inhibition” value was -3%. With `CCSCc1nc(N)nc(NCCc2ccccc2)n1` the “activity change, negative = inhibition” value was 0%. With `Cc1ccc(NC(=O)c2nc[nH]c2C(=O)N[C@@H](CCCCNC(=O)OC(C)(C)C)C(=O)OC(C)(C)C)cc1` the Potency was 11.7 µM (active). In the case of `CCOc1ccc(CN2CCN(Cc3c[nH]c4ccccc34)CC2)cc1`, the “activity change, negative = inhibition” value was 0%. With `CC(=O)NCC(=O)NC1CCCc2c1cnn2-c1ccccc1F` (stereo unspecified) the “activity change, negative = inhibition” value was -6.37%. With `O=C(CSc1cccc[n+]1[O-])c1ccc(-c2ccccc2)cc1` the Potency was 8.28 µM (active). With `CC(=O)c1ccc(S(=O)(=O)Nc2ccc(C(=O)NCC(c3ccccc3)N(C)C)cc2)cc1` (stereo unspecified) the “activity change, negative = inhibition” value was -1.6%. In the case of `Cc1cccc(N2CCN(C(=O)c3cccc(S(=O)(=O)N4CCc5ccccc5C4)c3)CC2C)c1` (stereo unspecified), the Potency was 11.7 µM (active). In the case of `CCN1C(=O)[C@@H]2[C@@H](c3ccc(-c4ccc(OC)cc4)c(OC)c3)N3CCC[C@@]3(C(=O)OC)[C@@H]2C1=O`, the Potency was 10.4 µM (active). In the case of `Cc1ccccc1C(=O)N1CCC(C(=O)Oc2ccc(C#N)cc2)CC1`, the “activity change, negative = inhibition” value was 83.9%. For `CC(C)Nc1nnc(SCC(=O)c2c[nH]c3ccccc23)s1`, the Potency was 10.4 µM (active). With `O=C(Cc1ccccc1F)NC1CCSc2ccccc21` (stereo unspecified) the “activity change, negative = inhibition” value was -14.4%. For `CC(C)C(=O)N1CC(=O)Nc2ccc(F)cc2C1c1ccc(F)cc1` (stereo unspecified), the “activity change, negative = inhibition” value was 17.2%. With `Cc1ccc(SCC(=O)NNC(=O)c2ccc(S(C)(=O)=O)cc2)cc1` the “activity change, negative = inhibition” value was 48.6%. In the case of `CCC(=O)c1ccc(OCC(=O)OCC(=O)N2CCc3ccccc3C2)cc1`, the “activity change, negative = inhibition” value was -1.61%. In the case of `Cc1cc([N+](=O)[O-])ccc1NC1CCCC1`, the “activity change, negative = inhibition” value was 33.7%. For `CCOC(=O)C1=C(CSc2nccn2C)NC(=O)NC1c1ccc(OC)cc1` (stereo unspecified), the Potency was 13.1 µM (active). With `Cc1ccc(NC(=O)CCCNC(=O)c2ccc(Cl)cc2)cc1S(=O)(=O)N1CCOCC1` the “activity change, negative = inhibition” value was -23.3%. With `CCn1c(=O)c([N+](=O)[O-])c(NCc2ccc3c(c2)OCO3)c2ccccc21` the “activity change, negative = inhibition” value was 35.4%. With `CC(C)c1ccc(Cc2nnc(NCCCO)[nH]c2=O)cc1` the “activity change, negative = inhibition” value was -6.72%. With `O=C(COC(=O)c1ccc[nH]c1=O)Nc1ccc2c(c1)OC(F)(F)O2` the “activity change, negative = inhibition” value was 6.84%. In the case of `Cc1cccc(NC(=O)c2cc([N+](=O)[O-])ccc2N2CCN(C)CC2)c1`, the “activity change, negative = inhibition” value was 0%. With `CCOC(=O)c1cc2c(n(-c3ccc(C)cc3)c1=O)CCCC2=O` the “activity change, negative = inhibition” value was 26.5%. In the case of `COc1ccccc1-c1nnc(SCC(=O)Nc2ccccc2)o1`, the “activity change, negative = inhibition” value was 41.6%.
